# Screening results (PubChem)
# Shown are actives, neighbours in structure and some others; about 18% of the full set was active somewhere.
# PLK1 PBD inh: PLK1 (human) polo-box domain binding inhibition; P53350; Plk1 PBD binding of FITC phosphopeptide, fluorescence polarization; Potency, µM, for the others: max response, negative = inhibition, hits mostly inhibitors; 360,000 compounds, 2.8% hits; also: series mostly up to about 57 µM; nearly all actives have a fitted effect of over 65% in size
# KAT2A inh: blocks human GCN5L2 histone acetyltransferase; GCN5L2 HAT assay, ThioGlo1 CoA-SH fluorescence; Potency, µM (doses to about 58.9 µM), inactives show top-dose activity change, negative = inhibition, hits mostly inhibitors; 390,000 compounds, 0.21% hits; AID 504327
#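 GCN5L2 (20nM final) in 50mM HEPES, 0.1mM EDTA pH 7.5, 0.01% Tween-20 was preincubated 15 min at room temperature with compound, then given ThioGlo1 (50uM), H3(1-25) peptide (75uM) and acetyl-CoA (70uM); CoA-thiol fluorescence (Ex340/Em540) was read at 0 and 20 min.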
# DT40 TDP1 CPT: DT40-hTDP1 cell growth loss with CPT. chicken DT40 Tdp1-/-;hTDP1 cells + 20 nM CPT, ATP luminescence, 48 h. Potency, µM (doses to about 46.2 µM), for inactives: at the highest dose activity change, negative = growth inhibition, hits mostly inhibitors. 420,000 compounds, 12% hits; also: nearly all actives have a fitted effect of over 55% in size
#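 Chicken DT40 Tdp1-/- cells complemented with human TDP1, 400 cells/well, exposed to compounds plus 20 nM camptothecin for at least 48 h at 37 C; viability read as ATP content by CellTiter-Glo luminescence.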
# TDP1 cell noCPT: qHTS for Inhibitors of human tyrosyl-DNA phosphodiesterase 1 (TDP1): qHTS in cells in absence of CPT | AID 686978, 2013 | Potency, µM (doses to about 46.2 µM), without a hit: top-dose activity change, negative = growth inhibition, most hits filed as inhibitors | DT40 Tdp1-/- hTDP1 cells, no CPT, ATP luminescence, 48 h | 420,000 compounds, 15% hits; also: nearly all actives have a fitted effect of over 55% in size
#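 Readout: luminescence from CellTiter-Glo after 30 min in the dark at RT. Cells: DT40 Tdp1-/- with stable hTDP1, 400/well. Exposure: compounds alone, ≥48 hr, 37 °C.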
# TDP1 block: inhibitors of human tyrosyl-DNA phosphodiesterase TDP1 | Q9NUW8 | recombinant TDP1, AlphaScreen DNA substrate cleavage | Potency, µM (highest dose often 130 µM), without a hit: at the highest dose activity change, negative = inhibition, actives largely listed as inhibitors | 350,000 compounds, 0.28% hits; also: nearly all actives have a fitted effect of over 40% in size
# Target sequence (Q9NUW8 whole entry, looked up): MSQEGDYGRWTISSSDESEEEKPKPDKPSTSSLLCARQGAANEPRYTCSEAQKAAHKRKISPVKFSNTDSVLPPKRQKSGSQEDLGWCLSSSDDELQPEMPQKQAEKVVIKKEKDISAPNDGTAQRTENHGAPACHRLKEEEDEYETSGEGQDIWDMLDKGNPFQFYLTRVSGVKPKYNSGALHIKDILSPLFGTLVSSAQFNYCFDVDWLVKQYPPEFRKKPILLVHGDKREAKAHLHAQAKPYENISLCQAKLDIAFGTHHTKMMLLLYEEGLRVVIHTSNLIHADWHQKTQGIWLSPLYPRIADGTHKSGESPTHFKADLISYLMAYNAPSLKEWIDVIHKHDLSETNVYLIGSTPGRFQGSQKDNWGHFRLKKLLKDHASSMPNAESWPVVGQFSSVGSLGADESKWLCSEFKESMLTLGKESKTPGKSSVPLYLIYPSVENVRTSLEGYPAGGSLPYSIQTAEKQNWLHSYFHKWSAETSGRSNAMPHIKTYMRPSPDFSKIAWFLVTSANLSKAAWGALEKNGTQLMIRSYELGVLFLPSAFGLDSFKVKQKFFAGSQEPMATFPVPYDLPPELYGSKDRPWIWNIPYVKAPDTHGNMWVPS
#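 Tdp1 1 nM final; 15 min RT w/ cpd; substrate 15 nM, 5 min; beads 10 ug/ml, 10 min; AlphaScreen read. Neg ctrl: no enzyme.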
# VDR inhibitor: vitamin D3 receptor (human) inhibition. AID 504847. P11473. Potency, µM, inactives show max response, negative = inhibition, most hits filed as inhibitors. 400,000 compounds, 0.93% hits. VDR-SRC2-3 peptide fluorescence polarization, 2 h
#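 VDR–SRC2-3 interaction, FP format. Cmpds 23 nl via pintool, brief spin, 2 h ambient incubation.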
# * hit, by the source's call; ? = inconclusive; . = not tested or not shown; [ ] = another dose, or the depositor's remark. Calls follow the shape of the dose curve; as a rule, active = well fitted curve in the direction sought with a large enough effect; inconclusive = small, poorly fitted or top-dose-only effect, or another doubt; inactive = no such curve, though single readings can be large; an effect the other way counts as inactive or inconclusive. % is scaled to controls: 0 for no effect and ±100 for the full control effect; potency is read from the fitted curve at half-maximal effect.
SMILES,PLK1 PBD inh,KAT2A inh,DT40 TDP1 CPT,TDP1 cell noCPT,TDP1 block,VDR inhibitor
COc1ccc(CNC(=O)N2[C@H]3CC[C@@H]2C=C(c2ccc(F)cc2OCc2ccccc2)C3)cc1OC,-12%,.,8.2µM*,7.3µM*,.,.
O=C(NCc1ccc(F)cc1)c1ccccc1OCc1ccccc1,-7%,-12%,-7%,?,0%,-17%
CCOc1cc(Br)c(C2C(C(=O)OC)=C(C)NC3=C2C(=O)c2ccccc23)cc1OCC (configuration not stated),.,2%,4.6µM*,23µM*,.,-5%
COc1cccc(CC2(CO)CCCN(Cc3ccccc3Cl)C2)c1 (configuration not stated),2%,-12%,?,?,.,-14%
Cc1ccccc1Nc1c([N+](=O)[O-])cncc1[N+](=O)[O-],-5%,-1%,?,15µM*,5%,-9%
Nc1ccnc2c1ncn2[C@@H]1O[C@H](CO)[C@@H](O)[C@H]1O,.,1%,12µM*,4.6µM*,4%,-2%
COc1cccc(CC2(CO)CCCN(Cc3cn(C)c4ccccc34)C2)c1 (configuration not stated),-8%,1%,21µM*,23µM*,4%,-16%
Oc1ccccc1N1CCN(c2nc(-c3cccs3)nc3ccccc23)CC1,1%,?,-90%,?,5%,4%
C=C1CCC[C@]2(C)C[C@H]3OC(=O)[C@H](CNCCc4ccccc4OC)C3CC12 (some centres not stated),.,.,?,?,-6%,-15%
COc1cc(NC(=O)c2cccc(S(=O)(=O)N3CCCCC3)c2)cc(OC)c1OC,0%,-5%,23µM*,?,0%,21%
Cc1ccc(NS(=O)(=O)Cc2ccccc2)cc1Cl,-5%,-10%,4%,?,2%,-5%
CC1NS(=O)(=O)c2cc([N+](=O)[O-])ccc21 (configuration not stated),2%,.,-5%,-22%,.,.
Clc1ccc(-c2nc3ccc(Cl)cn3c2Cc2ccsc2)cc1,?,.,-27%,?,.,.
O=C(CN1CCC(C(O)(c2ccccc2)c2ccccc2)CC1)Nc1cc(Cl)ccc1Cl,-4%,-12%,?,20µM*,0%,-12%
Cc1nc(SCC(=O)Nc2ccccc2Cl)cc(-c2ccccc2)n1,.,-5%,-5%,-18%,-3%,7%
COc1cccc(Cn2c(NCC(C)C)nc3c2c(=O)n(C)c(=O)n3C)c1,-7%,1%,29µM*,23µM*,2%,13%
O=C(Nc1ccc(Cl)cc1)Nc1nnc(SCc2ccccc2)s1,-10%,41%,?,?,0%,9%
CCOc1ccc(C2=CSC3=NCCN23)cc1Cl,?,-4%,?,?,6%,79µM*
FC(F)(F)c1ccccc1-c1nc(NC2CC2)c2ccccc2n1,.,-10%,-5%,-27%,.,-7%
CC(C)C(=O)OCc1cc(=O)n2nc(C3CCCCC3)sc2n1,.,2%,7%,-20%,5%,7%
COc1ccc(C(=O)NCC2Cc3c(F)ccc(-c4nc(C)cnc4C)c3O2)cc1F (configuration not stated),.,.,-2%[9.04 µM],-25%,.,.
CCOc1ccc(/C=C/c2nc(C#N)c(Nc3ccc(OCC)cc3)o2)cc1,.,-6%,23µM*,23µM*,5%,2%
COc1nc(=O)n(C2C=CC(=O)O2)cc1F (configuration not stated),-7%,.,2.3µM*,2.3µM*,.,.
CC1(C)Cc2c(C#N)c(SCC(=O)c3ccccc3)nc(N3CCOCC3)c2CS1,30µM*,-7%,?,16µM*,8%,-12%
CCC1CCCCN1C(=O)CSc1nc2ncccc2[nH]1 (configuration not stated),-2%,-5%,6%,1%,2%,?
SMILES,PLK1 PBD inh,KAT2A inh,DT40 TDP1 CPT,TDP1 cell noCPT,TDP1 block,VDR inhibitor
C=C1CC2(OC1=O)c1ccccc1CCc1ccccc12,0%,.,4.6µM*,2.9µM*,.,?
CN(C)c1nc(SCC(=O)Nc2ccccc2)nc(N2CCOCC2)n1,-5%,-8%,3%,-16%,5%,0%
O=C(CSc1nc2sc3c(c2c(=O)n1-c1ccccc1)CCCC3)NCc1ccco1,-9%,4%,15µM*,?,3%,-9%
OC[C@@H]1CN(Cc2ccc(Cl)cc2)C[C@H](n2cnc3c(NC4CC4)ncnc32)O1,5%,.,?,-26%,.,.
COc1ccc(CN2CCN(C(=O)CC(C)C)CC2)cc1Br,0%,1%,-2%,?,.,1%
c1cnc2ccc(-c3ccc4ncccc4c3)cc2c1,-4%,-15%,?,4.1µM*,.,-3%
CN(CC(=O)Nc1ccc(F)cc1)C(=O)COC(=O)c1cc(Br)c(Br)s1,0%,.,-5%,?,.,-6%
CC(C)NC(=O)c1sc(=S)n2c1[nH]c(=O)c1ccc(C(=O)NCCc3ccc(Cl)cc3)cc12,27µM*,-6%,?,?,.,-20%
Cc1c(OC(C)C(=O)NCc2ccccn2)ccc2c3c(c(=O)oc12)CCC3 (configuration not stated),-6%,1%,?,?,1%,?
CN(C)CC1CCC/C(=C\c2ccc(OC(=O)/C=C/c3ccccc3)cc2)C1=O (configuration not stated),?,.,1.3µM*,1.8µM*,.,79µM*
C=CCn1c2ccccc2c(=O)c2cc(C#Cc3ccccn3)ccc21,-6%,-18%,26µM*,18µM*,-8%,-29%
C=C(c1ccc2nc(NC(=O)OC)[nH]c2c1)c1cccs1,-2%,.,0.73µM*,0.82µM*,.,-8%
CC(C)(C)OC(=O)N1CCC(c2nnc(SCc3cccc(Cl)c3)o2)CC1,.,-4%,.,.,5%,21%
